The values below come from PubChem BioAssay (NCATS).

Values joined by “and” are separate entries in the source; they are usually repeats but may differ in a detail not shown here. Equal values may be shown once. Results filed as inconclusive are left out. Active and inactive are the calls of the source. Unless noted, calls come from the whole dose curve; as a rule, active = well fitted curve in the direction sought with a large enough effect; inconclusive = small, poorly fitted or top-dose-only effect, or another doubt; inactive = no such curve, though single readings can be large; an effect the other way counts as inactive or inconclusive. A value given as a limit tells only on which side of the number the result lay.

Experiment [1] has as its target Glucocorticoid receptor (Homo sapiens) (UniProt P04150). The experiment can be described thus: GR-GFP Redistribution (AID 450;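 active = compounds whose dose series gives a full or clear partial fitted curve of increased nuclear translocation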; note: potency is the fitted concentration of half-maximal effect). The following applies: U2OS GR-GFP nuclear translocation, laser cytometry, 2 h.
Experiment [2] has the same target. The experiment can be described thus: GR-EFC Redistribution (AID 451; calls by dose curve; note: potency is the fitted concentration of half-maximal effect). The note with it: CHO-K1 GR-EFC translocation, beta-gal luminescence, 2 h. Summed up:
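Translocation of GR-ED fusion to nuclear EA restores b-gal, read by luminescence after 1 h room-temperature detection. Engineered CHO-K1 biosensor cells, 1,000/well, exposed 2 h at 37 C to titrations up to 46 uM final.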

Experiment [3] deals with Mitogen-activated protein kinase 10 (Mus musculus) (UniProt Q61831). As to the kind of experiment: JNK3 AlphaScreen Assay (AID 530; active = well fitted curve in either direction with a large enough effect, not every such curve was filed as active;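 note: kinase came from lysate of stimulated human HepG2 cells; signal reports phosphorylation of biotinylated GST-cJun 1-79 at Ser73 with 10 µM ATP; % is set by controls: 0 for no effect and ±100 for the full control effect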). Summed up: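 qHTS titrations with 15 min compound pre-incubation before adding ATP (10 uM final). Read-out: AlphaScreen of Ser73-phosphorylated biotin-GST-cJun using HepG2 lysate JNK3 activated by IL-1β and TNFα.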
In general terms: Alpha assays give light when donor and acceptor beads are brought close together.

A short description of experiment [4]: qHTS Assay for Lipid Storage Modulators (AID 1519; calls by dose curve). The following applies: Drosophila S3 cells, BODIPY lipid droplet/cell ratio, laser cytometry, cells loaded with oleic acid. The procedure, abridged:
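Cells seeded at 5,000 per well were treated with compounds over a concentration series and loaded with oleic acid (400 uM, as added). Lipid droplet fluorescence (488 nm excitation, 500-530 nm channel) was read by laser-scanning cytometry and normalized to 20 uM Triacsin C.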

Experiment [5] deals with Ubiquitin carboxyl-terminal hydrolase 1 (Homo sapiens) (UniProt O94782). As to the kind of experiment: Inhibitors of USP1/UAF1: Pilot qHTS (AID 504865).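 Note: rhodamine fluorescence freed from ubiquitin-rhodamine substrate followed over time; top concentration of the series differs between compounds; % is set by controls: 0 for no effect and ±100 for the full control effect; nearly all actives have a fitted effect of over 35% in size.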 The procedure, abridged: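 USP1/UAF1 complex (1nM) preincubated with compound 15 min at room temperature, then Ub-Rho substrate (150nM final) added. Fluorescence read kinetically at 480/540 nm, 6 reads every 60 seconds. Buffer: 50mM HEPES pH 7.8, 0.5mM EDTA, 0.1 mg/ml BSA, 1mM TCEP, 0.01% Tween-20.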
For orientation: Quantitative high-throughput screening tests each substance at several concentrations.

Experiment [6] has as its system Zika virus NS2B-NS3 protease. As to the kind of experiment: Primary screen GU AMC qHTS for Zika virus inhibitors (AID 1347154).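 For activity change, negative = inhibition: 0% = no-inhibitor control and -100% = no-enzyme control.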 Note: nearly all actives have a fitted effect of over 70% in size. Note: potency is the fitted concentration of half-maximal effect. The procedure, abridged: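 Fluorogenic AMC-substrate cleavage by noncovalent NS2B-NS3 protease complex (25 nM, pH 8.0 Tris buffer with Tween 20) followed for 15 minutes at room temperature (~20% conversion). Percent inhibition from ex340/em450 signal change, fitted by 4-parameter Hill equation.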

Experiment [7] is described as follows: Primary qHTS for small molecule stabilizers of the endoplasmic reticulum resident proteome: Secreted ER Calcium Modulated Protein (SERCaMP) assay (AID 1508630). Note: % is set by controls: 0 for no effect and ±100 for the full control effect. The procedure, abridged: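 The SH-SY5Y reporter protocol was run at 3 concentrations up to 38.3 uM (primary) or 11 concentrations (follow-up): 16 h compound, 100 nM thapsigargin for 4 h, then extracellular luciferase luminescence.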

The target of experiment [8] is Cytochrome P450 1A2 (Homo sapiens) (UniProt P05177). As to the kind of experiment: p450-cyp1a2 (AID 410; calls by dose curve; note: potency is the fitted concentration of half-maximal effect). The procedure, abridged: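 Luminescent demethylation readout: Luciferin-ME (100uM, equal to Km) turned over by 20nM CYP1A2 for 60 min at room temperature after NADPH regeneration addition, following 10 min compound preincubation. Normalization used 57 uM furafylline as full inhibition.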

The target of experiment [9] is DNA dC->dU-editing enzyme APOBEC-3G (Homo sapiens) (UniProt Q9HC16). As to the kind of experiment: qHTS for inhibitors of Vif-A3G interactions: Validation (AID 588379). Note: 0% is about no effect. The procedure, abridged:
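Yellow fluorescence (Ex 488, Em 500-530) of Vif-coexpressing HeLa A3G-eYFP cells, scanned by Acumen cytometer, reports blocked A3G degradation. Cells plated at 700/well overnight at 37 deg C before compound addition, then a further overnight compound incubation at 37 deg C.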

Experiment [10] can be described thus: Stat Signaling Pathway (AID 446; active = well fitted curve in either direction with a large enough effect, not every such curve was filed as active;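 note: ME-180 cervical cancer cells given 40 pM IL-6 alongside compound; SIE-controlled beta-lactamase reporter measured as 460/530 nm FRET emission ratio; % is set by controls: 0 for no effect and ±100 for the full control effect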). Summed up: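 FRET read-out (405 nm excitation, 460/530 nm emission) of a beta-lactamase reporter under a STAT-inducible element in ME-180 cervical carcinoma cells. Cells with compound receive 40 pM IL-6 for 5 h. Values are normalised to AC90 stimulation and AC90 JAK-inhibitor controls.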
For experiment [11], the target named is 3',5'-cyclic-AMP phosphodiesterase 4B (Homo sapiens) (UniProt Q07343). The experiment can be described thus: qHTS Assay for Inhibitors of PDE-IV (AID 607; active = well fitted activation curve with a large enough effect in the main read-out, with a control signal flat, not every such curve was filed as active; note: % of control where 0% means no effect). The procedure, abridged: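 Cell-based read-out of cAMP via a modified cyclic nucleotide-gated channel and membrane potential dye (535/590 nm) in HEK293 cells expressing PDE4 endogenously. Compounds tested up to 22.9 uM final; 100 uM RO 20-1724 reference.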

Experiment [12] deals with Guanine nucleotide-binding protein G(i) subunit alpha-1 (Homo sapiens) (UniProt P63096). As to the kind of experiment: qHTS Assay for Inhibitors of RGS12 GoLoco Motif Activity (Green Fluorophore) (AID 879).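 Note: 0% = labeled peptide with Gαi1 and full inhibition = labeled peptide alone without protein; negative values mean loss of peptide binding seen as reduced polarization.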 The procedure, abridged: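 A drop in FITC polarization marked displacement of the FITC-tagged RGS12 GoLoco peptide (10 nM) from Gαi1 (50 nM). Compounds were incubated 10 min at room temperature in Tris pH 7.5 buffer containing 150 mM NaCl, 0.1 mM GDP and 0.05% NP40; unlabeled peptide titration served as control.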

Experiment [13] has as its target Muscarinic acetylcholine receptor M1 (Rattus norvegicus) (UniProt P08482). The experiment can be described thus: qHTS Assay for Antagonists of Acetylcholine Muscarinic M1 Receptor: Measurement of IP-One Response (AID 944). Note: nearly all actives have a fitted effect of over 75% in size. The procedure, abridged: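 IP1 accumulation measured via TR-FRET between d2-IP1 and Eu-cryptate anti-IP1 antibody after carbachol (200 nM, EC80) stimulation for 30 min; rat M1-transfected CHO cells received compound 10 min before agonist.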

The target of experiment [14] is Pyruvate kinase (Leishmania mexicana) (UniProt Q27686). As to the kind of experiment: qHTS Validation Assay for Inhibitors of Leishmania Mexicana Pyruvate Kinase (AID 945).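 Note: 0% = DMSO only neutral control wells.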 The procedure, abridged:
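Compounds are tested as eight-point concentration series. Reactions contain 0.2 nM LmPYK E451W, 0.5 mM PEP, 0.1 mM ADP, 7 mM MgCl2 and 50 mM KCl at pH 7.2, run 1 h at room temperature, then read by PKLight luminescence.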

Experiment [15] concerns the target Pyruvate kinase PKM (Homo sapiens) (UniProt P14618). As to the kind of experiment: qHTS Assay for Activators of Human Muscle Pyruvate Kinase (AID 954; active = well fitted curve in the direction sought with a large enough effect, not every such curve was filed as active;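 note: 0% = uninhibited enzyme and -100% = no enzyme or full thiadiazolimine inhibition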). Summed up: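 ATP production by PKM2 detected via luciferase luminescence after 1 h room-temperature reaction (0.1 nM enzyme, PEP at Km 0.5 mM, ADP 0.1 mM, pH 7.2 imidazole buffer). Inhibition scaled to no-enzyme control; activation referenced to 0.3 nM enzyme wells.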

Experiment [16] deals with Alpha-galactosidase (Coffea arabica) (UniProt Q42656). The experiment can be described thus: Counterscreen for Glucocerebrosidase Inhibitors: qHTS Assay for Coffee Bean alpha-Galactosidase at pH 4.5 (AID 957).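 Note: plate controls were enzyme alone for no effect and no enzyme for full effect.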 Summed up:
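Fluorogenic qHTS at pH 4.5 (citrate buffer with Tween-20): 2 nM enzyme, 80 uM 4-MU-alpha-galactoside substrate, compound titrated 0.7 nM to 77 uM, 20 min room temperature. Glycine/NaOH stop; 4-MU read Ex 365/Em 440; Hill-equation AC50 against no-enzyme and enzyme controls.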
(A counterscreen serves to expose hits that act by an unwanted route or on another target.)

For experiment [17], the target named is Alpha-galactosidase A (Homo sapiens) (UniProt P06280). As to the kind of experiment: Counterscreen for Glucocerebrosidase Inhibitors: qHTS Assay for Human alpha-Galactosidase at pH 4.5 (AID 992). Note: 0% is about no effect. The procedure, abridged:
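Fluorogenic 1536-well qHTS at pH 4.5 (citrate, Tween-20): 2 nM enzyme, 80 uM 4-MU-alpha-galactoside, 20 min room temperature, NaOH/glycine stop. Titration 0.7 nM to 77 uM, data normalized to no-enzyme and full-activity controls, Hill-fitted AC50.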

Experiment [18] has as its target alpha-glucosidase (Oryza sativa, rice) (UniProt Q653V4). The experiment can be described thus: Counterscreen for Glucocerebrosidase Inhibitors: qHTS Assay for Rice alpha-Glucosidase at pH 5.0 (AID 997).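 Note: 0% = full activity with enzyme and -100% = basal without enzyme.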 Summed up: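 Endpoint fluorogenic assay at pH 5.0: compounds (0.7 nM to 77 uM) titrated against 4 nM rice enzyme and 400 uM 4-MU-alpha-glucoside for 20 min at room temperature; NaOH/glycine stop, read ex 365/em 440 nm, Hill-fitted AC50.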

Experiment [19] concerns the target Alpha-galactosidase (Coffea arabica) (UniProt Q42656). As to the kind of experiment: Counterscreen for Glucocerebrosidase Inhibitors: qHTS Assay for Coffee Bean alpha-Galactosidase at pH 5.9 (AID 998).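 Note: plate controls were uninhibited enzyme for no effect and no-enzyme basal signal for full effect.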 Summed up:
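Fluorogenic 4-MU substrate hydrolysis, 80 uM substrate and 2 nM coffee bean alpha-galactosidase, pH 5.9 citrate buffer, 20 min at room temperature, then NaOH/glycine stop. Titration 0.7 nM–77 uM, normalized to no-enzyme and enzyme controls, AC50 via Hill equation.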

Experiment [20] is described as follows: NFAT Signaling Pathway (AID 444; active = well fitted curve in either direction with a large enough effect, not every such curve was filed as active;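 note: carbachol stimulus at about its EC50 of 1 µM final; % is set by controls: 0 for no effect and ±100 for the full control effect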). The following applies: Jurkat NFAT-bla M1, carbachol, beta-lactamase ratio, 5 h; at 17.2 µM (top of the series). The procedure, abridged:
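Read-out: CCF4 FRET ratio (460 nm/530 nm) after 1 h RT dye loading, used for %activity and AC50 from titration series. Cells: Jurkat NFAT-β-lactamase/M1 line, treated with compound plus 1 uM carbachol for 5 h, 37 °C.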

[21] abbreviates: measured here: cell count channel max response.
Setting [22] is: measured here: lipid channel max response.

Glucocorticoid receptor (Homo sapiens), sequence (P04150 whole entry, looked up): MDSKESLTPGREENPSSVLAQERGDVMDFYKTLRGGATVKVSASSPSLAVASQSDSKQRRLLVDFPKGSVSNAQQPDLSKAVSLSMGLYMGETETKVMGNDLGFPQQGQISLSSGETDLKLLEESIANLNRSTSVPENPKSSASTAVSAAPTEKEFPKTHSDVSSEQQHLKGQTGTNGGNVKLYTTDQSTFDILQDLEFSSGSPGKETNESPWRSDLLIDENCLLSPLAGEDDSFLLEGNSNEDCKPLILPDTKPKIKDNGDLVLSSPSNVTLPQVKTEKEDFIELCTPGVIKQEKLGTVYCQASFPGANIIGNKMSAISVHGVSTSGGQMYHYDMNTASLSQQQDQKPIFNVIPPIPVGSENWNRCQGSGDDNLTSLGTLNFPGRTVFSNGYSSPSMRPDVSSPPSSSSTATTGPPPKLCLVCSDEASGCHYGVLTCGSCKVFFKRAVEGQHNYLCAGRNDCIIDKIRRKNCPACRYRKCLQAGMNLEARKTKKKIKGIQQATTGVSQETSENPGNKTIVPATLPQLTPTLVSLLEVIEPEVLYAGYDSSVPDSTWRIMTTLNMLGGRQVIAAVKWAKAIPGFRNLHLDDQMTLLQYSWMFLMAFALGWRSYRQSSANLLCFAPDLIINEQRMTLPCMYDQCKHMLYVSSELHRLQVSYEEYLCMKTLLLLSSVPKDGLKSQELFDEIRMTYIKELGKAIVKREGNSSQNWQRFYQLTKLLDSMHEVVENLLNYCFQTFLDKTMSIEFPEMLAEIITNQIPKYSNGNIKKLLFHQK
Ubiquitin carboxyl-terminal hydrolase 1 (Homo sapiens), sequence (O94782 whole entry, looked up): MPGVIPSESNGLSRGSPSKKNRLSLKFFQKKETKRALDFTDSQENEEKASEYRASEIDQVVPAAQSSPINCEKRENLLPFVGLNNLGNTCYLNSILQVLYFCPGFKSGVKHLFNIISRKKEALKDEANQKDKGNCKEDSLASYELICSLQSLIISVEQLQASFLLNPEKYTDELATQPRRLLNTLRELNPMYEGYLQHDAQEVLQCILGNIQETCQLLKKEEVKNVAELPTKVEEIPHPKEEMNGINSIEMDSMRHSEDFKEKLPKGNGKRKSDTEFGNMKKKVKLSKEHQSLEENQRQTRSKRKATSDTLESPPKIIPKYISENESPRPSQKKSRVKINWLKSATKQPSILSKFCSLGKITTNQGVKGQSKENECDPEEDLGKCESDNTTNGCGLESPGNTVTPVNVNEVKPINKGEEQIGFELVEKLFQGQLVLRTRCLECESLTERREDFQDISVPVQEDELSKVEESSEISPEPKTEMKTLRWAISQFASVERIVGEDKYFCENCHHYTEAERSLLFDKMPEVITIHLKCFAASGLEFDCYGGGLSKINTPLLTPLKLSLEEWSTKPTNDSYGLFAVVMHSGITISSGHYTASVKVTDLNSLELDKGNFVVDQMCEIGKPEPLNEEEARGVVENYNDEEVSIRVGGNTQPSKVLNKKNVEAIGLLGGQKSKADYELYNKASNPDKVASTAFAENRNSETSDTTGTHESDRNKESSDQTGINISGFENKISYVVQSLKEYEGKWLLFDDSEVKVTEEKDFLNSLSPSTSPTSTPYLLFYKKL
DNA dC->dU-editing enzyme APOBEC-3G (Homo sapiens), sequence (Q9HC16 whole entry, looked up): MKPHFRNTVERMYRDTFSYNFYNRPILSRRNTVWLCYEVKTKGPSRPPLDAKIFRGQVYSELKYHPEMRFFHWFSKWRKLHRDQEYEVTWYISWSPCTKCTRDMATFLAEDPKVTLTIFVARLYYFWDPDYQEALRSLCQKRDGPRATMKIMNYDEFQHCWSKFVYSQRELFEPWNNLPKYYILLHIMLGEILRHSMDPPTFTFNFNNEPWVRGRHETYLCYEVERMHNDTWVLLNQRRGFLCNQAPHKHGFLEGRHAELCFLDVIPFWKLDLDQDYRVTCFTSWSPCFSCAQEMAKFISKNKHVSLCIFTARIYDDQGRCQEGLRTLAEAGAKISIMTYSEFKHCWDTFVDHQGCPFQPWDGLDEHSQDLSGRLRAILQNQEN
3',5'-cyclic-AMP phosphodiesterase 4B (Homo sapiens), sequence (Q07343 whole entry, looked up): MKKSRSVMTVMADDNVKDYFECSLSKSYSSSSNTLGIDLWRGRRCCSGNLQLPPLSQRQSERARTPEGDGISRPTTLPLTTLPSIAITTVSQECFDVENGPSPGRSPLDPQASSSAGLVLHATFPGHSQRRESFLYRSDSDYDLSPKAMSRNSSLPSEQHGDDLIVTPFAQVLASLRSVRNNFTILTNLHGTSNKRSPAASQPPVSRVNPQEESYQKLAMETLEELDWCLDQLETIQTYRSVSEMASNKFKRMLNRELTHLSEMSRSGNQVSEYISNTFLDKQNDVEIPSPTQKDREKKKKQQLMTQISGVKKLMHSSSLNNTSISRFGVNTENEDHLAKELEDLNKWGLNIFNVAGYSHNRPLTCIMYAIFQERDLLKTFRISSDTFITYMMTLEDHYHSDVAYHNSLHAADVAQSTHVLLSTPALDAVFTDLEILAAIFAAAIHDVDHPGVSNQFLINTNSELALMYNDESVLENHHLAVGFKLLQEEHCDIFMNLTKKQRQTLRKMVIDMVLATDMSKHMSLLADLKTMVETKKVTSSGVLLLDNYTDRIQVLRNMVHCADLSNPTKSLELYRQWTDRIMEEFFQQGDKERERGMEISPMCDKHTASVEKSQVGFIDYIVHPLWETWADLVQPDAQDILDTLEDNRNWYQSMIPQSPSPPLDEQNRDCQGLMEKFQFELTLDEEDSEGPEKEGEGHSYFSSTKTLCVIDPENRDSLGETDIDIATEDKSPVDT
Alpha-galactosidase (Coffea arabica), sequence (Q42656 whole entry, looked up): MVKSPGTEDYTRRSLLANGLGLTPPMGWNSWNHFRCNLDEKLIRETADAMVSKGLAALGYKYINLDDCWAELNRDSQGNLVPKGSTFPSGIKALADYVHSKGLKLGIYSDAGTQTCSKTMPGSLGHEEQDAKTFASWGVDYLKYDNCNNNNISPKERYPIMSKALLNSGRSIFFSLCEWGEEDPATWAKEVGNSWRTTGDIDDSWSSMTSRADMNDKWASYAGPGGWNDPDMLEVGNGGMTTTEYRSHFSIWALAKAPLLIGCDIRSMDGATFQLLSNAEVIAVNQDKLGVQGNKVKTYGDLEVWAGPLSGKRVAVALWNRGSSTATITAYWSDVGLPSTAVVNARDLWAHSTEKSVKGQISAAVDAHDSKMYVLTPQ
Cytochrome P450 1A2 (Homo sapiens), sequence (P05177 whole entry, looked up): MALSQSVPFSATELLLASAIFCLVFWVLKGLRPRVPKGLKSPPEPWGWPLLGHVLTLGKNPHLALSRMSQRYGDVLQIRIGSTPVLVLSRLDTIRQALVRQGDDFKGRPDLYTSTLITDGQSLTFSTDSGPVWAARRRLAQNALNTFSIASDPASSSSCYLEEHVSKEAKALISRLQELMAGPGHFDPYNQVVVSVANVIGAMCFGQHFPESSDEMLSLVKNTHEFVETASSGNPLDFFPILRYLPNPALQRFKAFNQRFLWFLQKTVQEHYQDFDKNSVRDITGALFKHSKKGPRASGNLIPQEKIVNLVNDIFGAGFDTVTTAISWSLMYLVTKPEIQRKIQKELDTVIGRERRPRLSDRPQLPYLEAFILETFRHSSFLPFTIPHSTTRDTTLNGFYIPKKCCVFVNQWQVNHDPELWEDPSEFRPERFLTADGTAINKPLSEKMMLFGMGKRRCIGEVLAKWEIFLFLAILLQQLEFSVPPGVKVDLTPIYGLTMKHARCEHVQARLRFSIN
Alpha-galactosidase A (Homo sapiens), sequence (P06280 whole entry, looked up): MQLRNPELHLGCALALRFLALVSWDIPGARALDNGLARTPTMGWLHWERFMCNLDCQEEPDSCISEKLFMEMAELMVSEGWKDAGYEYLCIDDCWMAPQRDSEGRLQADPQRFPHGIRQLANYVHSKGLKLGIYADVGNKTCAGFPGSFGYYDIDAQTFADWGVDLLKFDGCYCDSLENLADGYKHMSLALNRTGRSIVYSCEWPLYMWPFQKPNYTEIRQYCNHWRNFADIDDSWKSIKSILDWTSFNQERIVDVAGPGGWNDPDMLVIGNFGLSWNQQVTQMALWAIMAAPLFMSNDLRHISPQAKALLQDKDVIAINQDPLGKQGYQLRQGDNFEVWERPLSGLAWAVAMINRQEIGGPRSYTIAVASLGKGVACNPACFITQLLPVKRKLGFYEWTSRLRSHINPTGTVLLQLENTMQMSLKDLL
Guanine nucleotide-binding protein G(i) subunit alpha-1 (Homo sapiens), sequence (P63096 whole entry, looked up): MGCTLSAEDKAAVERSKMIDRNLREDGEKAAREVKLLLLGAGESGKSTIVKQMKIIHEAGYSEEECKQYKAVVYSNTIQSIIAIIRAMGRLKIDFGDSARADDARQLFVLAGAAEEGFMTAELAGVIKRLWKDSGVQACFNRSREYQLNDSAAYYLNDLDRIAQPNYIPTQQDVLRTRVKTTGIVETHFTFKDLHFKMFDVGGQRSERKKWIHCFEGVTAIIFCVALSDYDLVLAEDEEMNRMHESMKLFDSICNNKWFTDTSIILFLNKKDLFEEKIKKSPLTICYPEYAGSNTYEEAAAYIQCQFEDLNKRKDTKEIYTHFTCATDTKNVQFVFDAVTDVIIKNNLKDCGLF
Pyruvate kinase PKM (Homo sapiens), sequence (P14618 whole entry, looked up): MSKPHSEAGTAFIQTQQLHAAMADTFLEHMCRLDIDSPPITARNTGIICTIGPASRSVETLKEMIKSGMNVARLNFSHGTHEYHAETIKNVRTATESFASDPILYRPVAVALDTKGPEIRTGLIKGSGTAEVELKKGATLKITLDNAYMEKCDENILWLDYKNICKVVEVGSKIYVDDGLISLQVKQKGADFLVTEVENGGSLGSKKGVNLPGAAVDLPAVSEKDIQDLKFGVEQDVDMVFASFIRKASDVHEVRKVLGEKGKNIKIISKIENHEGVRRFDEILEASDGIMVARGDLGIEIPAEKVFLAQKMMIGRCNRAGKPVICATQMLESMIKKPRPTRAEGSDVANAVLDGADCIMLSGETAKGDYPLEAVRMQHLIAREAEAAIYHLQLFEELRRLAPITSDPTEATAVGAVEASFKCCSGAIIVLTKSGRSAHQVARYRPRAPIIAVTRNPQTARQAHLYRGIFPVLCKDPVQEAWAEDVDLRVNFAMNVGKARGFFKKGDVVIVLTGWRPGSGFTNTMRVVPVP

Take `CC(C)[C@@H]1CN[C@H](C(=O)O)[C@@H]1CC(=O)O`: the Potency in [1] and in experiment [2] was > 46 µM (inactive) in each case. Moreover, the result in experiment [3] was inactive. Further, the activity change, negative = inhibition in experiment [4] (at 57.5 µM (top of the series)) was 5.36% (inactive). The max response is 14.8% in experiment [4] (setting [21]) and 17.2% in [4] (setting [22]). Besides, the Potency result in experiment [5], in [6] and in experiment [7] was “inactive” each time.

Take `CN1CCc2cc(O)cc3c2C1Cc1ccc(O)c(O)c1-3` (stereo not given): the Potency in experiment [6] was 18.9 µM (active). For the same molecule, the Potency entry in [7] is “inactive”.

`CCCn1c(C)c(C(=O)c2cccc3ccccc23)c2ccccc21`: the Potency was 2 µM (active) in experiment [8], > 46 µM (inactive) in experiment [1] and > 46 µM (inactive) in [2]. Besides, the call in experiment [3] was inactive. The Potency entry in [9], in [6] and in [7] was “inactive” in each case.

On to `N#CC(C#N)=Cc1ccc([N+](=O)[O-])c(O)c1`, for which the Potency in experiment [8] is 31.6 µM (active); in experiment [1], > 46 µM (inactive); in experiment [2], > 46 µM (inactive). The call in experiment [10], in experiment [3], in experiment [12], in [14], in experiment [15] and in experiment [16] was inactive. Also, the outcome in [17], in [18] and in experiment [19] was inactive. For the same molecule, the Potency result in experiment [11], in experiment [13], in experiment [6] and in experiment [7] was “inactive” throughout.

`COC(=O)/C=C\C(=O)N[C@@H]1CC[C@@]2(O)[C@H]3Cc4ccc(O)c5c4[C@@]2(CCN3CC2CC2)[C@@H]1O5`: the Potency in [1] and in experiment [2] was > 46 µM (inactive) each time. The outcome in experiment [3] was inactive. The Potency result in [11], in experiment [5], in [9], in [6] and in experiment [7] was “inactive” throughout. Further, the activity change, negative = inhibition in experiment [4] (at 57.5 µM (top of the series)) was -0.127% (inactive). The max response in experiment [4] (setting [21]) is -6.87%; in experiment [4] (setting [22]), -10.5%.

For the molecule `CCN1C[C@]2(C)CC[C@H](O)[C@@]34C5C[C@@H]6[C@@H](OC)C[C@@](O)(C5[C@H]6O)[C@@H](CC23)[C@@H]14` (stereo not given in full), the activity change, negative = inhibition in experiment [4] (at 57.5 µM (top of the series)) is 1.68% (inactive). The max response in experiment [4] (setting [21]) was -11.5%; in experiment [4] (setting [22]), -11%. Besides, the Potency result in experiment [9], in experiment [6] and in experiment [7] was “inactive” in each case.

Regarding `CN1C[C@H](CNC(=O)OCc2ccccc2)C[C@H]2c3cccc4c3c(cn4C)C[C@@H]21`, the results for the activity change, negative = inhibition in experiment [20] and in experiment [4] (at 25.7 µM (top of the series)) were -3.47% (inactive) and -3.64% (inactive), respectively. In addition, the molecule was classed as inactive in experiment [10] and in [3]. Moreover, the Potency was > 20.6 µM (inactive) in [1]; > 20.6 µM (inactive) and > 46 µM (inactive) in experiment [2]. For the same molecule, the Potency result in experiment [11], in [6] and in [7] was “inactive” in each case. Moreover, the max response in experiment [4] (setting [21]) was -21.4%; in [4] (setting [22]) it was -20.5%.

Take `Cc1ccc(C[N+](C)(C)C)o1`: in [1], the Potency is > 46 µM (inactive). Also, in [4] (at 57.5 µM (top of the series)), the activity change, negative = inhibition is 4.98% (inactive). For the same molecule, the values for the max response in experiment [4] (setting [21]) and in [4] (setting [22]) were 20.9% and 30.2%, respectively. In addition, the Potency result in experiment [5], in experiment [9], in [6] and in experiment [7] was “inactive” in each case.
